Tests used:
Test in all cases: log2 ratio of Biotin-Ahx-Ub-VS probe labelling (fragment/DMSO); higher = less target engagement (more negative = stronger competition), active = hit call of the paper (q ≤ 0.05, log2 ratio ≤ -1)
Conditions in all cases: compound concentration: 200 uM; treatment time: 3 h
USP19 = target: T1, USP19 (UniProt O94966)
T1 sequence (whole entry): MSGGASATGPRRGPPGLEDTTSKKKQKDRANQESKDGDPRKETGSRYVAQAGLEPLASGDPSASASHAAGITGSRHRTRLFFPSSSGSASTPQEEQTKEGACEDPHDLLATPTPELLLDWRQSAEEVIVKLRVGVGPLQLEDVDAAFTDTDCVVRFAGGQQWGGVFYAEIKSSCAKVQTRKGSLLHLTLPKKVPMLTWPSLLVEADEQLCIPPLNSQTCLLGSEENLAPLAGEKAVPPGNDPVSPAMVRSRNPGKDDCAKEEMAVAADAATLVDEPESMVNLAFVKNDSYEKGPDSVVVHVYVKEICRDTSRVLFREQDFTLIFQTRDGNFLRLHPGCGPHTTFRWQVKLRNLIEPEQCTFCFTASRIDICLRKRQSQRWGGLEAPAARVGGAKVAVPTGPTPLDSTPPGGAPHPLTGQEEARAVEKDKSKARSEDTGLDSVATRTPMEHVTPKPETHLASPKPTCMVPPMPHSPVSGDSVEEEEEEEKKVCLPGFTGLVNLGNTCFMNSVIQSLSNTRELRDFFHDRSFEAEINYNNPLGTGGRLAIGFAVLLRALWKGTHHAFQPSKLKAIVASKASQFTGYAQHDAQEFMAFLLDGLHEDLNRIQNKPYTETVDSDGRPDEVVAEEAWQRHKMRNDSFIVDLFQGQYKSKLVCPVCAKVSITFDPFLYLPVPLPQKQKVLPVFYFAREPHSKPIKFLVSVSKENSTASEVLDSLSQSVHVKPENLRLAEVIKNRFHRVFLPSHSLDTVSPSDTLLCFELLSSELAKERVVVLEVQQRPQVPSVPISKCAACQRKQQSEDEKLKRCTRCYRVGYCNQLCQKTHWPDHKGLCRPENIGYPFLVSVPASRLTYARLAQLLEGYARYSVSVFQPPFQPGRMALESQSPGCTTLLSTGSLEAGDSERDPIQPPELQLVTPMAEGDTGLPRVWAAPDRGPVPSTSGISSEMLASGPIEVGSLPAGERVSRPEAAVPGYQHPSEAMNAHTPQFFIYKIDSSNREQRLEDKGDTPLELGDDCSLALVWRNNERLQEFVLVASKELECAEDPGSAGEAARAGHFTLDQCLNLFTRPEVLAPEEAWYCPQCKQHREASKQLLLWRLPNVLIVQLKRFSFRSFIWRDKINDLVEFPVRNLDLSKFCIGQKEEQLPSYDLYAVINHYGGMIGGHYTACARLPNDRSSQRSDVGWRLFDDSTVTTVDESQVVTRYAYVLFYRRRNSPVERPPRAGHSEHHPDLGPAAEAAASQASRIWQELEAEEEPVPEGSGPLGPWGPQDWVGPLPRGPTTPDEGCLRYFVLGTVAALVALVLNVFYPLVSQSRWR
Method in brief: (§1)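 Fragment (200 µM) or vehicle was incubated for 3 h with triplicate HEK293T lysate samples of 495 µg, which were then treated with Biotin-Ahx-Ub-VS at 0.5 µM final for 1 h. Labelled DUBs were enriched on NeutrAvidin, digested with LysC and trypsin, and analysed by diaPASEF LC-MS/MS. Values are average log2 fragment/vehicle ratios from an unpaired t-test on global-median-normalised Spectronaut label-free quantities, using proteins with ≥2 unique peptides.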

USP22 = target: T2, USP22 (UniProt Q9UPT9)
T2 sequence (whole entry): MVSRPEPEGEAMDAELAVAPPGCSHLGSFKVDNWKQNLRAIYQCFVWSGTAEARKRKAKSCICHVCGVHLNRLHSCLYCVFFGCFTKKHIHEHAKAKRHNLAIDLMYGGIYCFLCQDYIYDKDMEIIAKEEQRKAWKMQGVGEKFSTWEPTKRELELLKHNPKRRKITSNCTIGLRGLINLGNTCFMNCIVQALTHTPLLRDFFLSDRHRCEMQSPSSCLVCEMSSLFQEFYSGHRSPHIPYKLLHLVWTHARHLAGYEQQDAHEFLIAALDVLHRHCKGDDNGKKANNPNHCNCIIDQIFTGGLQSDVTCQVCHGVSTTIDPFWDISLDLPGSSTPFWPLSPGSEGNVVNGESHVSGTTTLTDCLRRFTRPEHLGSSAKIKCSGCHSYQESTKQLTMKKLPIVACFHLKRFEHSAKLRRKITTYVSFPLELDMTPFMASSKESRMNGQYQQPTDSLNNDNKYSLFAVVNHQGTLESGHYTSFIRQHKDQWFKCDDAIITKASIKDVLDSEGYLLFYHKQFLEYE
Method in brief: as §1

USP24 = USP24 (UniProt Q9UPU5)
Method in brief: as §1

USP25 = target: T3, USP25 (UniProt Q9UHP3)
T3 sequence (whole entry): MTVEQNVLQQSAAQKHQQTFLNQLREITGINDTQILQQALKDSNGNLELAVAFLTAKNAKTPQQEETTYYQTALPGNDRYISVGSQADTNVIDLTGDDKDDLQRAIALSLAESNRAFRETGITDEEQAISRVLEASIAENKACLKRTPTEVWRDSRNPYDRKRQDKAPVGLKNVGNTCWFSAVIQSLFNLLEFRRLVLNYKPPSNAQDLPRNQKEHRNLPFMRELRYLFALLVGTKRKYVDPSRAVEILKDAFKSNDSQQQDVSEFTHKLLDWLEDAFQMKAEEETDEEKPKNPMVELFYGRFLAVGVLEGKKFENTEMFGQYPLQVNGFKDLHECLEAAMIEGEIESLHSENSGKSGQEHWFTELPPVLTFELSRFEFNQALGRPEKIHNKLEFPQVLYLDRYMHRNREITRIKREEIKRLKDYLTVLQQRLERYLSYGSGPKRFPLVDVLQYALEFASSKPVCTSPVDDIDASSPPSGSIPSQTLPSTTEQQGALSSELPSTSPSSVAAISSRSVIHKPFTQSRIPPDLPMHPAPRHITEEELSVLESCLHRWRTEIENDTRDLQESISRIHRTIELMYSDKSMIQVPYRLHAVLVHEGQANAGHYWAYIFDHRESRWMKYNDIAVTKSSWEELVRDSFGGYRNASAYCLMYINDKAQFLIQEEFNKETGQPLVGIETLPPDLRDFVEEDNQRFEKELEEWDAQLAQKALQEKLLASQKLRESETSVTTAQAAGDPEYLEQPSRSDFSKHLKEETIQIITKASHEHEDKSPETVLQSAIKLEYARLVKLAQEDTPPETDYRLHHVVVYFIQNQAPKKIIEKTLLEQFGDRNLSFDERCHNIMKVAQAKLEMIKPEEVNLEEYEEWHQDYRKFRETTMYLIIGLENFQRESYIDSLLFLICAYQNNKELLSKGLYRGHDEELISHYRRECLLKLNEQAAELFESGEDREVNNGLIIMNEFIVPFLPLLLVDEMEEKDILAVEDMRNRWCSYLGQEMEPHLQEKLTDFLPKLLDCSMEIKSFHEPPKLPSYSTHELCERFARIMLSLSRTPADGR
Method in brief: as §1

USP28 = target: T4, USP28 (UniProt Q96RU2)
T4 sequence (whole entry): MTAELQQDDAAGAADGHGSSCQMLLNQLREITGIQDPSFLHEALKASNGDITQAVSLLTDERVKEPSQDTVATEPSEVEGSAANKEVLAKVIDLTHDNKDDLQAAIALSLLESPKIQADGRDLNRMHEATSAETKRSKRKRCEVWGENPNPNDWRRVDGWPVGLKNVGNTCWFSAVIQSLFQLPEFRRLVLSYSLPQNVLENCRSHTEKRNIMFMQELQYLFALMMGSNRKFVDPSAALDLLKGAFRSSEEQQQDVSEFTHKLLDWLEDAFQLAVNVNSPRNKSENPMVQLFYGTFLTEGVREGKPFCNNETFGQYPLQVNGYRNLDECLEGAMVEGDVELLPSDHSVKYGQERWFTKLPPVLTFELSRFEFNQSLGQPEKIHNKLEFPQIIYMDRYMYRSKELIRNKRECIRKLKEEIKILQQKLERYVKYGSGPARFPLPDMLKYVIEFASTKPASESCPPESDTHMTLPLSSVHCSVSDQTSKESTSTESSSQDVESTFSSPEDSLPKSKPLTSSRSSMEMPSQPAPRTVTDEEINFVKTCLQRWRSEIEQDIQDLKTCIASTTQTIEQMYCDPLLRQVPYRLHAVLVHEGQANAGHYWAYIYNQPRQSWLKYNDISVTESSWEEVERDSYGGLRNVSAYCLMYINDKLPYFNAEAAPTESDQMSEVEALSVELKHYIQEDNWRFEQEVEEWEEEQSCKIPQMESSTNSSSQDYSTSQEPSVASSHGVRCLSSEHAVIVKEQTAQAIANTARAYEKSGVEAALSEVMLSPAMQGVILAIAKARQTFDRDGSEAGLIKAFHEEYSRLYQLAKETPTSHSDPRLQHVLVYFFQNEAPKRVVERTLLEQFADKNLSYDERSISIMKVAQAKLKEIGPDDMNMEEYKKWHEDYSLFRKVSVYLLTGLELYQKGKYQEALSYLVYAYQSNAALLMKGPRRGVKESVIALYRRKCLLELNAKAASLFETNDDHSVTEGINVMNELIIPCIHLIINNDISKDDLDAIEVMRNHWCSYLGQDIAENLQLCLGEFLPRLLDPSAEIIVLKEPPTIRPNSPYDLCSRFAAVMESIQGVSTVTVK
Method in brief: as §1

Measured: log2 ratio of Biotin-Ahx-Ub-VS probe labelling

Chain of USP24 (Q9UPU5 whole entry): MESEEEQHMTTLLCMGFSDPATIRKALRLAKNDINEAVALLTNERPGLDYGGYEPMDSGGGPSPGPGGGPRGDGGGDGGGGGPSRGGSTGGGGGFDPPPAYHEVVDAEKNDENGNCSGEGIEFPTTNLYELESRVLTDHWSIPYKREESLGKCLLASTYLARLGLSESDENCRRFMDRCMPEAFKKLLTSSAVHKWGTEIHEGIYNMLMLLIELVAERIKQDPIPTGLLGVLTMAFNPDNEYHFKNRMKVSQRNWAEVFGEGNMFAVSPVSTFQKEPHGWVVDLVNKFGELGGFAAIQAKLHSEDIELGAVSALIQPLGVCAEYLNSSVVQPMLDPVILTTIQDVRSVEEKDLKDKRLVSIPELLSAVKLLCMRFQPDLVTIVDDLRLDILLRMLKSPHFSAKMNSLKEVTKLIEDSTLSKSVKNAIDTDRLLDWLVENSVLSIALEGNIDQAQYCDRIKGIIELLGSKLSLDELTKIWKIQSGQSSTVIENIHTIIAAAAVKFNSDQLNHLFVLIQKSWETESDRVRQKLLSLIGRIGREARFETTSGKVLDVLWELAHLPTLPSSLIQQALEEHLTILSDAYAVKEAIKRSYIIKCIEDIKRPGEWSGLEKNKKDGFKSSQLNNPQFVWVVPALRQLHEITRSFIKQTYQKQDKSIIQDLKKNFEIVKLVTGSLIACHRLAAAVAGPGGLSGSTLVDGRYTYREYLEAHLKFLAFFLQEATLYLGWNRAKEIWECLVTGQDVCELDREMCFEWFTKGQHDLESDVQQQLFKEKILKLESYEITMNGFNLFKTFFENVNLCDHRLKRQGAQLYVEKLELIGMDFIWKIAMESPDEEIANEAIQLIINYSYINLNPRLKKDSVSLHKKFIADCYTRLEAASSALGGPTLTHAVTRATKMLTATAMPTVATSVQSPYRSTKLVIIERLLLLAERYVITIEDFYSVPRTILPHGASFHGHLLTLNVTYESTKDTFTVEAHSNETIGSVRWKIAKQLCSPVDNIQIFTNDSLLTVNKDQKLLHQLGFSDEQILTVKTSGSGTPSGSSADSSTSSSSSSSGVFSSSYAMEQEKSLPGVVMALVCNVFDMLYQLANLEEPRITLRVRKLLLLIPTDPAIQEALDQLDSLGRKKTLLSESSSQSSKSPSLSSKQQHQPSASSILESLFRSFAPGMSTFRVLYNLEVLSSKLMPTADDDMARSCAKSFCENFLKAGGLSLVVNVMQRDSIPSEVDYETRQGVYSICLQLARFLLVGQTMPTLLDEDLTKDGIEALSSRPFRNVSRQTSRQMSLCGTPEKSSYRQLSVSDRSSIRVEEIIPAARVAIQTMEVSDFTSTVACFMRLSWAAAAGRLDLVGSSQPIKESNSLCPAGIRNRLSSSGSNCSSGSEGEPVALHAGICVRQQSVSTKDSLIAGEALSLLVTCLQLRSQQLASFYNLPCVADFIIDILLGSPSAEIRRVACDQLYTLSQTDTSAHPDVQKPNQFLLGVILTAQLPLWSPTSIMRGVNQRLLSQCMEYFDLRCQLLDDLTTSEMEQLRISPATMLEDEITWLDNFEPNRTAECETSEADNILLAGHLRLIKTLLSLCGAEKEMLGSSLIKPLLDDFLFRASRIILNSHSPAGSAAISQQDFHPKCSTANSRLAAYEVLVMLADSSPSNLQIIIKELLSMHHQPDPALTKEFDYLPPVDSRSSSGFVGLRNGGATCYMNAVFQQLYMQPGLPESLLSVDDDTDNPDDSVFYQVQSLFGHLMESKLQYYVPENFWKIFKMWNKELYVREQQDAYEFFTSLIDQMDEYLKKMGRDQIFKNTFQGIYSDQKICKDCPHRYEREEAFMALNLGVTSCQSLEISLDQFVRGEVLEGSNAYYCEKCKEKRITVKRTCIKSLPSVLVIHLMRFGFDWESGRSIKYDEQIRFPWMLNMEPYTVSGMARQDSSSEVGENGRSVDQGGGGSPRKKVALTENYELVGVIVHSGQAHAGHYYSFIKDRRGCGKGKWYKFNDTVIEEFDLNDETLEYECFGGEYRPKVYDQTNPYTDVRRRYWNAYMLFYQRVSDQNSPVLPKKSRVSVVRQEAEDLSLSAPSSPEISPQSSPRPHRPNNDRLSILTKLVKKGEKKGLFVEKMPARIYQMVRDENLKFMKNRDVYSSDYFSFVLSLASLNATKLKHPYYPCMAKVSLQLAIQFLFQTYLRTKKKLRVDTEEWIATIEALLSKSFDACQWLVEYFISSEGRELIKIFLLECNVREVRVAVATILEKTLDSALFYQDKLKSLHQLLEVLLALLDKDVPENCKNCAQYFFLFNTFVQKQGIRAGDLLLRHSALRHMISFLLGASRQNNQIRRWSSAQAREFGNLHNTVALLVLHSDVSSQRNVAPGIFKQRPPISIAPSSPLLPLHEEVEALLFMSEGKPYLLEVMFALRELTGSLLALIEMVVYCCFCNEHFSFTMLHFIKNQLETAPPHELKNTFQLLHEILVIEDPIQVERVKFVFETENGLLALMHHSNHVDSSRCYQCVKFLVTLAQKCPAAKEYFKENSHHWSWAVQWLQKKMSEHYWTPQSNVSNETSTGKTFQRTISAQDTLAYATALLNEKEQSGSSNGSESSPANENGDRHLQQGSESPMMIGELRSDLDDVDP

C[C@H]1CN(C(=O)CCl)CCN1C(=O)c1cnn(C)c1.Cl
inactive: USP19 -0.18 | USP22 -0.177 | USP24 -0.132 | USP25 -0.0187 | USP28 -0.325

Reference: the supplement of paper PMC11732987, “Enantioselective OTUD7B fragment discovery through chemoproteomics screening and high-throughput optimisation” (Communications Chemistry, 2025)
